From PubChem BioAssay AID1628 (Sanford-Burnham Center for Chemical Genomics, 2009)
About 930 (0.49%) of roughly 190,000 compounds were called active.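 Rule for the calls: active = z-score of insulin promoter reporter brightness in nuclei below -3 at 5 µM, with at least 500 cells counted; inconclusive = wells with under 500 cells, flagged as toxic or sparse; inactive = the rest.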 The list shows a part of the results. Potency and affinity values are given separately.

Assay: decrease of insulin promoter-GFP reporter – imaging, high-content screening, mouse beta cells (AID 1628)
Details: MIN6 insulin promoter GFP reporter, at 5 µM, active compounds read low

z-score, active:
CCOC(=O)c1cc2c(ccn2C)n1CC(=O)N1CCC(Cc2ccccc2)CC1 -3.62
Cc1ccc(S(=O)(=O)c2nc(-c3cccs3)oc2NCCCN(C)C)cc1 -5.47
CCCCn1c(=N)n(CCOc2ccc(C)cc2)c2ccccc21 -3.46
COc1ccc2[nH]cc(CCN3C(=O)CCC3=O)c2c1 -5.12
COc1ccc(CN2CCN(c3ccccn3)CC2)cc1OCc1ccccc1 -8.87
COc1ccccc1N1CCN(CC(O)COc2ccc(S(=O)(=O)N3CCOCC3)cc2)CC1 (stereo unspecified) -3.8
CCC(c1nnnn1Cc1ccco1)N(Cc1ccccc1OC)Cc1cc2cc(C)ccc2[nH]c1=O (stereo unspecified) -4.61
CCOC(=O)C(C)c1nn(C)c(=O)c2ccccc12 (stereo unspecified) -3.52
COc1ccc(-c2csc(N(CCCN3CCOCC3)C(=O)c3ccco3)n2)cc1 -4.01
CSc1nc2ccc(S(N)(=O)=O)cc2s1 -4.36
CCNC(=S)NS(=O)(=O)c1ccc(Cl)cc1 -3.8
CCCOC(=O)c1ccc(NC(=O)c2cc(OC)c(OC)c(OC)c2Br)cc1 -3.3
CCN(CC)CCCNc1nc2cc(OC)c(OC)cc2c2nc(-c3cccnc3)nn12 -3.38
CCC(=O)c1cc(F)c(N2CCN(S(=O)(=O)c3ccc(C)cc3)CC2)cc1C -4.01
COc1ccc(-c2ccc(-c3nnc(Cc4ccc(OC)c(OC)c4)o3)cc2)cc1 -4.88
Cc1cccc2cc(CN(Cc3cccs3)C(c3nnnn3C3CCCC3)C(C)C)c(=O)[nH]c12 (stereo unspecified) -4.88
O=C(NCCN1CCN(Cc2ccc([N+](=O)[O-])cc2)CC1)C(=O)Nc1ccccc1 -3.53
COCCn1c(CN2CCN(c3ccc(OC)cc3)CC2)nc2c1c(=O)n(C)c(=O)n2C -7.6
CCN1/C(=C/C(C)=C/c2sc3ccccc3[n+]2CC)Sc2ccccc21 -3.52
COC(=O)c1[nH]c2ccc(F)cc2c1NC(=O)CCN1CCN(Cc2ccc3c(c2)OCO3)CC1 -3.4
O=C(CNC(=O)c1cccc(F)c1)N/N=C/c1cc(Br)ccc1OC(=O)/C=C/c1ccco1 -8.62
Cc1ccc(NC(=O)N(Cc2ccc3c(c2)OCO3)Cc2cc3cc4c(cc3[nH]c2=O)OCCO4)cc1 -5.39
Cc1ccc(-n2cc(-c3ccc([N+](=O)[O-])cc3)[nH]c2=S)c(C)c1 -6.17
O=C(NCc1ccccn1)c1ccc(Cn2cc(Br)cn2)o1 -3.96
O=C(Nc1nc2ccccc2n1CCN1CCOCC1)c1ccc(COc2ccccc2Br)o1 -3.48
C/C(CC(=O)NCc1ccc(Cl)cc1)=N\NC(=O)Cc1ccccc1 -4.08
CCN(CC)S(=O)(=O)c1cccc(S(=O)(=O)c2cccc(S(=O)(=O)N(CC)CC)c2)c1 -4.75
O=C(O)c1ccccc1-c1ccccc1C(=O)NNc1ccccc1 -3.66
COc1ccc(N(C)S(=O)(=O)c2cccc(C(=O)Nc3nc4ccccc4[nH]3)c2)cc1 -3.07
O=C(N/N=C/c1cn(-c2ccccc2)nc1-c1ccccc1)c1ccco1 -4.01
CS(=O)(=O)N1CCc2cc(-c3csc(NC(=O)Cc4cccs4)n3)ccc21 -3.24

z-score, inactive:
CCOc1ccccc1NC(=O)C1CCN(S(=O)(=O)c2ccc(OC)c(OC)c2)CC1 0.9
CCOC(=O)CSc1nc2ccc(Nc3nc(N4CCOCC4)nc(N4CCOCC4)n3)cc2s1 -0.17
COc1cccc(S(=O)(=O)NCc2ccc(C(=O)Nc3ccc(Cl)c(Cl)c3)cc2)c1 3.13
CC1CCN(C(=O)CNS(=O)(=O)c2ccc(Br)s2)CC1 3.37
CCCCN1C(=O)/C(=C/C=C2\Oc3ccccc3N2CC)SC1=S 16.7
CC1(C)C=Cc2c(c3c(c4c(=O)c(-c5ccc(O)cc5)coc24)OC(C)(C)CC3)O1 -0.78
COc1ccc(Cc2nnc(NC(=O)Cc3cccs3)s2)cc1 3.48
COc1cccc(N2CCN(c3ncccn3)CC2)c1 3.1
Cc1cc(C)cc(N(CC(=O)Nc2cccc(C)n2)S(=O)(=O)c2c(C)noc2C)c1 2.42
Cc1cccc(OCC2=N/C(=C\N(C)C)C(=O)O2)c1 2.11
COc1ccccc1NC(=O)COC(=O)C1CC2C=CC1C2 (stereo unspecified) 3.01
Cn1c(C(=O)N2CCC(C(=O)N3CCN(Cc4ccc5c(c4)OCO5)CC3)CC2)cc2sccc21 4.67
O=S(=O)(Cc1ccc(Cl)cc1)c1ccccc1-c1nnc(-c2ccccc2)o1 13.8
COc1ccc(-c2nnc3sc(C(C)N4C(=O)c5ccccc5C4=O)nn23)cc1 (stereo unspecified) 1.87
COc1cc(N=Nc2cccc(S(N)(=O)=O)c2)c2ccccc2c1N 5.92
CN1CC=C2C(C#N)=C(N)C(C#N)(C#N)[C@H](c3ccoc3)[C@H]2C1 12.4
COc1ccc2c(C(=O)CN(C)C3CCCCC3)c[nH]c2c1 4.45
O=C(/C=C/c1ccc(N2CCC(c3ccccc3)=N2)cc1)c1ccccc1 17.2
CCNc1c2c3c(cccc3n(C)c1=O)C(=O)c1ccccc1-2 15.6
CCCCc1nnc(NC(=O)CSc2nc(O)c(Cc3ccccc3)c(=O)[nH]2)s1 2.27
c1ccc(CNc2cnccn2)cc1 1.28
C=C(C)c1cccc(C(C)(C)NC(=O)NCC2COCCO2)c1 (stereo unspecified) 0.86
Cc1ccc2nc(C(Cl)(Cl)Cl)nc(N/N=C/c3ccncc3)c2c1 2.39
CCOc1ccc(NS(=O)(=O)c2ccc(NS(=O)(=O)c3ccccc3)cc2)cc1 7.53
N#Cc1c(NC(=O)CCCN2C(=O)c3ccccc3C2=O)oc(-c2ccccc2)c1-c1ccccc1 -0.48
Oc1c(C=NCc2ccc(F)cc2)[nH]c2ccc(Br)c(Cl)c12 4.06
CC(NC(=O)/C(C#N)=C1\N=C(NC(=O)c2ccco2)c2ccccc21)c1ccccc1 (stereo unspecified) 3.68
O=C(OCC(=O)N1CCN(c2ccccc2)CC1)c1cccc(Cl)c1 1.29
COc1ccc(OCC(=O)Nc2ccccc2C(=O)N2CCOCC2)cc1 1.77
CC(=O)Nc1nc(-c2ccc(Br)s2)cs1 5.02
Cc1cccn2c(=O)c(/C=C3\SC(=S)NC3=O)c(NCCCN3CCOCC3)nc12 5.45
Fc1ccc(C2NCCn3cccc32)cc1 (stereo unspecified) 3.94
CCCCN(C)CC(O)Cn1cc(/C=C/C(=O)c2cccs2)c2ccccc21 (stereo unspecified) 4.79
CCOCCCNC(=O)c1ccc(N2CCCC2)c(NS(=O)(=O)c2ccc(C)cc2)c1 3.4
CCCCCCc1cc2cc(-c3nnc(-c4ccccc4OC)o3)c(=O)oc2cc1O 8.91
CCN1C(=O)/C(=C/C=C2\N(CC)c3cc(S(=O)(=O)N(C)C)ccc3N2c2ccccc2)SC1=S 13.2
N#C/C(=C/c1ccc(-c2ccc(S(N)(=O)=O)cc2)o1)c1nc2ccccc2s1 16.5
CC(C)C1S/C(=N/N=C/c2ccco2)NC1=O (stereo unspecified) 3.25
COc1cccc(/C=N/NC(=O)c2ccc(N(C)S(=O)(=O)c3ccccc3)cc2)c1OC 3.8
Cc1cccc(-c2ncc(CN3CCCC(CO)(Cc4ccccc4C)C3)cn2)c1 (stereo unspecified) 3.13
Cc1ccc(-n2c3c(c(=O)[nH]c2=O)C(C(F)(F)F)(C(F)(F)F)NC(=O)N3)cc1 3.01
O=C(Nc1ccc(Br)cc1)C(c1ccccc1)c1ccccc1 -0.28
CC(C)=CCc1c2c(c3occ(-c4ccc(O)cc4)c(=O)c3c1O)C=CC(C)(C)O2 -0.49
CCN1CC=C2C(C#N)=C(N)C(C#N)(C#N)C(c3cc(Cl)ccc3Cl)C2C1 (stereo unspecified) 15.3
O=c1c(-c2ccccc2)coc2cc(O)ccc12 0.33
Cc1[nH]c2ccccc2c1/C=N/Nc1ccc([N+](=O)[O-])cc1S(=O)(=O)Nc1ccc(Cl)cc1 9.19
CCCCOc1ccc(-c2cc(C(F)(F)F)c(C#N)c(SCC(=O)O)n2)cc1 4.82
CC1CC(C)(C)Nc2ccc(N=O)cc21 (stereo unspecified) 4.12
CCOc1ccc(-n2c(=O)c3c4c(sc3n(CC(=O)NCC3CCCO3)c2=O)CCC4)cc1 (stereo unspecified) 1.12
COc1ccc2c(c1)oc(=O)c1ccccc12 -0.04
Cc1cccc(Oc2nccc(C(F)(F)F)c2C(=O)Nc2ccc(F)cc2F)c1 3.57
Cc1[nH]c2ccccc2c1Cc1nnc(SCC(N)=O)o1 4.82
CC(C)(C)NC(=O)c1nn(Cc2ccccc2)c(=O)c2ccccc12 1.76
COc1ccc2c(C)cc(SCC(=O)N(C)C3CCS(=O)(=O)C3)nc2c1 (stereo unspecified) 4.13
CC1(C)Cc2c(c(-c3ccccc3)[nH]c(=O)c2C#N)CO1 3.41
Cc1nnc(SCC2=C(C(=O)O)N3C(=O)C(NC(=O)Cn4nc(C)c(Cl)c4C)C3SC2)s1 (stereo unspecified) 1.08
N#C/C(=C\c1ccc(N2CCCCC2)o1)C(=O)Nc1cccc(Br)c1 12.9
CCN(CC)c1ccc(/C=C/c2cc(-c3ccccc3)c3ccccc3n2)cc1 15.3
CCN(CC)c1ccc(/C=C(\C#N)C(=O)c2ccc(Br)cc2)cc1 3.66
COc1ccc(NC(=O)C/C(C)=N/NC(=O)C(=O)Nc2cccc(Cl)c2C)c(OC)c1 0.92
Cc1cc(C)cc(N=Cc2[nH]c3ccc(Br)c(Cl)c3c2O)c1 13.9
COC(=O)Cc1c(C)nc2nc(NCc3ccccc3OC)[nH]n2c1=O 4.27
CN(C)c1ccc(/C=C/C(=O)c2c(O)c3ccccc3oc2=O)cc1 8.78
Cn1c(=O)n(C)c2cc(NC(=O)COc3ccc(Cl)cc3)ccc21 3.02
CN(C)c1ccc(/C=C(/C#N)C(=O)NCc2ccccc2)o1 16.1
